Measured values published in PubChem BioAssay (EPA / NIEHS).
Where “and” joins values, the source holds several entries; their conditions need not be identical. Equal entries are not always repeated. Results filed as inconclusive are left out. Some structures have more than one record in an assay (separate samples or runs), and their calls can disagree. Calls of active or inactive are those of the source. How the source made its calls, unless noted: active means hit-call score of the fitted dose curve at least 0.9, where 1 is the maximum; inactive means score below 0.9.

Legend:
[1] = target: Transcription factor E2F1 (Homo sapiens) (UniProt Q01094); experiment: ATG_E2F_CIS: Attagene CIS-FACTORIAL HepG2 Assay for human E2F Transcription Factor 1 (AID 2282935); conditions: HepG2 Attagene cis-reporter, E2F reporter RNA transcripts; actives raise or lower the signal
Sequence of Transcription factor E2F1 (Homo sapiens) (Q01094 whole entry, looked up): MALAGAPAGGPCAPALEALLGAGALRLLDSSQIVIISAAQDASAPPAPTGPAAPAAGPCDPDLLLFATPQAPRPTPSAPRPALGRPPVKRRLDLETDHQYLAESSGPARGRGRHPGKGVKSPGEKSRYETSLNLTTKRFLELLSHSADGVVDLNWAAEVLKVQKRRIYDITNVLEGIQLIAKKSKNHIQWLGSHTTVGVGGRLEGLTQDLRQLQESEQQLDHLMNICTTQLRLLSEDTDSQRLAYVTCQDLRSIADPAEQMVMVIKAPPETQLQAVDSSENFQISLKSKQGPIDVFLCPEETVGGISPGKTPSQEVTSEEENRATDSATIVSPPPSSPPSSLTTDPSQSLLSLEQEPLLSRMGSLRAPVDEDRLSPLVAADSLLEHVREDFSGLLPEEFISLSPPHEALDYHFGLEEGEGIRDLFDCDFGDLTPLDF
Procedure, shortened: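 Endogenous E2F1 activity read through cis-promoter reporter units transfected into HepG2. After 24 h compound treatment, reporter mRNA measured by RT-PCR, HpaI digestion and capillary electrophoresis. Bidirectional fit versus DMSO.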

[2] = ATG_M_19_CIS: Attagene CIS-FACTORIAL HepG2 Assay for M19 Transcription Factor (Internal Marker) (AID 2282939); conditions: HepG2 Attagene CIS-FACTORIAL M19 internal marker reporter; actives raise or lower the signal
Procedure, shortened: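 In this multiplexed cell assay, transiently transfected HepG2 reporter units report endogenous transcription-factor activity; after 24 hours of treatment, labelled reporter cDNA fragments are quantified by capillary electrophoresis and fitted bidirectionally against DMSO.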

[3] = ATG_TA_CIS: Attagene CIS-FACTORIAL HepG2 Assay for human TA Basal Promoter (AID 2282964); conditions: HepG2 Attagene CIS-factorial TA basal promoter reporter; actives raise or lower the signal
Procedure, shortened: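 Transient MRTU transfection of HepG2 preceded 24 h compound exposure. Reporter mRNA levels were then read by RT-PCR with capillary electrophoresis, and this background-control endpoint was fitted bidirectionally to DMSO.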

[4] = ATG_TCF_b_cat_CIS: Attagene CIS-FACTORIAL HepG2 Assay for human T-Cell-Factor with beta-catenin (TCF/b-cat) (AID 2282965); conditions: HepG2 TCF/beta-catenin cis-reporter transcription, actives raise or lower the signal
Procedure, shortened: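 HepG2 cells transiently transfected with cis-promoter-driven multiplexed reporter units; reporter mRNA measured 24 h after dosing by RT-PCR, FAM labelling, HpaI digestion and capillary electrophoresis. Bidirectional fitting relative to DMSO baseline.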

[5] = ATG_VDRE_CIS: Attagene CIS-FACTORIAL HepG2 Assay for human Vitamin D Receptor Element (VDRE) (AID 2282968); conditions: HepG2 VDRE cis-reporter transcription, actives raise or lower the signal
Procedure, shortened: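 Transiently transfected HepG2 cells carrying cis-regulated reporter transcription units were exposed for 24 h. Reporter mRNA was measured by RT-PCR with fluorescent labelling and capillary electrophoresis, and fitted in both directions against DMSO.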

[6] = target: Transcriptional activator Myb (Homo sapiens) (UniProt P10242); experiment: ATG_Myb_CIS: Attagene CIS-FACTORIAL HepG2 Assay for human Myeloblastosis (Myb) Proto-Oncogene Transcription Factor (AID 2282986); conditions: HepG2 Attagene CIS-FACTORIAL Myb reporter transcription; actives raise or lower the signal
Sequence of Transcriptional activator Myb (Homo sapiens) (P10242 whole entry, looked up): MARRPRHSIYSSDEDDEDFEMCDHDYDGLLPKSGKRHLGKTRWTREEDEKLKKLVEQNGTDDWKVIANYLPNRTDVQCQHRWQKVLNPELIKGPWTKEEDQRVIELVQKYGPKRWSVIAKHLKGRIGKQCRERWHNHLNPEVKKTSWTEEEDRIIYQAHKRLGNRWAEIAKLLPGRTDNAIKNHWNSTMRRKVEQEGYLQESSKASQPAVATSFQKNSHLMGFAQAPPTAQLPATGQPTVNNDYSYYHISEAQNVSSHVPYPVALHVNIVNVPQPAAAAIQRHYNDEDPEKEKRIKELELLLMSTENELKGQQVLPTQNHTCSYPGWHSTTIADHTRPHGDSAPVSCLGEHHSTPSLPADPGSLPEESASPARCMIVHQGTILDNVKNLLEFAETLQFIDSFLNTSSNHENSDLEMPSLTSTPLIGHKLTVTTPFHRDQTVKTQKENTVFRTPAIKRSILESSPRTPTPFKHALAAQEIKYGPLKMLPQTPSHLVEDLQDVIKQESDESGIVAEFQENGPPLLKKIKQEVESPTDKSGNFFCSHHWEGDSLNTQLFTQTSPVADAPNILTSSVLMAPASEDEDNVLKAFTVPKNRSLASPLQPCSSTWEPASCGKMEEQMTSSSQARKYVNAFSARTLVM
Procedure, shortened: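 After 24 h of compound dosing, total RNA from transfected HepG2 cells is reverse-transcribed and the reporter sequences amplified, labeled and separated by capillary electrophoresis. Values come from bidirectional fitting against DMSO.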

[7] = target: Cellular tumor antigen p53 (Homo sapiens) (UniProt P04637); experiment: ATG_p53_CIS: Attagene CIS-FACTORIAL HepG2 Assay for human p53 Transcription Factor (AID 2282994); conditions: HepG2 p53 cis-element reporter, Attagene mRNA; actives raise or lower the signal
Sequence of Cellular tumor antigen p53 (Homo sapiens) (P04637 whole entry, looked up): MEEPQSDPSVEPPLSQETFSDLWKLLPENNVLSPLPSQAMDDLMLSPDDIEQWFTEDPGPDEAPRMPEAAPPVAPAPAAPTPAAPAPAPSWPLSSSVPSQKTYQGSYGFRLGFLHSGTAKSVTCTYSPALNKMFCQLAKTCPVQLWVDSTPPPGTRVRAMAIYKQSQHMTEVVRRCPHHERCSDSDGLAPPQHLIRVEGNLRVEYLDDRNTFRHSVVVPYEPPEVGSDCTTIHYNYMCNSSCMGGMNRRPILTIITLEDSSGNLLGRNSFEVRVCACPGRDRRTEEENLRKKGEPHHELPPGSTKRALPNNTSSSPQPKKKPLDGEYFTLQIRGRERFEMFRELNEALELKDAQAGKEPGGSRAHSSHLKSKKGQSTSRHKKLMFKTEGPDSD
Procedure, shortened: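 Using HepG2 hepatoma cells carrying cis-acting multiplexed reporters, mRNA induction is detected after a 24 h exposure. Gain- and loss-of-signal responses are fitted relative to DMSO-treated cells.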

[8] = target: Nuclear receptor subfamily 1 group I member 2 (Homo sapiens) (UniProt O75469); experiment: ATG_PXR_TRANS: Attagene TRANS-FACTORIAL HepG2 Assay for human Pregnane X Receptor (PXR) (AID 2283008; active means hit-call score of the fitted dose curve at least 0.9, where 1 is the maximum)
Sequence of Nuclear receptor subfamily 1 group I member 2 (Homo sapiens) (O75469 whole entry, looked up, the tested form may be a part): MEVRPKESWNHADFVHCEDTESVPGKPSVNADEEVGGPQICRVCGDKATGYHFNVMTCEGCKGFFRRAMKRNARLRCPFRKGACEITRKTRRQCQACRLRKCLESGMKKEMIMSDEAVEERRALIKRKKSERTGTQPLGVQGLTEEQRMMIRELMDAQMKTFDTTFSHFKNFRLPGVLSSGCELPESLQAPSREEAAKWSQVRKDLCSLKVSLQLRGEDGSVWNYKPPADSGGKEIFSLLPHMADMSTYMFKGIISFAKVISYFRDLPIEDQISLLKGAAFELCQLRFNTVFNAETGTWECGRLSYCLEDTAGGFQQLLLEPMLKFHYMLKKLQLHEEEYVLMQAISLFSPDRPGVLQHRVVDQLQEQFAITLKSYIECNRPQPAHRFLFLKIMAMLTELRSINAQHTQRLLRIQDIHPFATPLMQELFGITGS
Procedure, shortened: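 Fluorescence intensity of FAM-labelled, HpaI-digested reporter amplicons, separated by capillary electrophoresis, quantifies induction. HepG2 cells with PXR-Gal4 trans-reporter system were exposed 24 h; DMSO defines baseline.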

[9] = BSK_3C_Proliferation: Cell Proliferation Assessment in the BioMAP Diversity Plus: 3C Assay (AID 2283006); conditions: primary human endothelial cells (HUVEC);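 on AC50: potency may reflect either rise or fall in cell number versus DMSO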
Procedure, shortened: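 Subconfluent HUVEC (3C system) cultured with chemical; relative cell number read at 48 h by sulforhodamine B total-protein staining (0.1% SRB after 10% TCA fixation, 560 nm). Bidirectional fit relative to DMSO.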

[10] = read-out: Interferon-inducible T-cell alpha chemoattractant (ITAC), CXCL11 (gene 6373); experiment: BSK_hDFCGF_ITAC: BioMAP Diversity Plus: hDFCGF Assay for Interferon-inducible T-cell alpha chemoattractant (ITAC) Biomarker Activity (AID 2284251); conditions: primary human foreskin fibroblasts
Procedure, shortened: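 Primary human foreskin fibroblasts (hDFCGF system) treated for 24 h; I-TAC quantified by ELISA. Gain-direction fitting versus DMSO; parallel SRB staining of total protein flagged overt cytotoxicity.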

[11] = read-out: Epidermal growth factor receptor (EGFR), EGFR (gene 1956); experiment: BSK_BE3C_EGFR: BioMAP Diversity Plus: BE3C Assay for Epidermal growth factor receptor (EGFR) Biomarker Activity (AID 2284281); conditions: primary human bronchial epithelial cells
Procedure, shortened: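 Human primary bronchial epithelial cells (BE3C system) dosed with chemicals; EGFR measured by ELISA at 24 h, fitted in the positive direction relative to DMSO. Cytotoxicity tracked in parallel cultures by SRB total-protein staining.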

[12] = read-out: Matrix Metallopeptidase 9 (MMP9), MMP9 (gene 4318); experiment: BSK_BE3C_MMP9: BioMAP Diversity Plus: BE3C Assay for Matrix Metallopeptidase 9 (MMP9) Biomarker Activity (AID 2284283); conditions: primary human bronchial epithelial cells
Procedure, shortened: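 Human primary bronchial epithelial cells in the BE3C system were dosed with compound for 24 h. MMP-9 was measured by ELISA, and the positive-direction response was fitted relative to DMSO as baseline. Parallel SRB staining gauged cytotoxicity.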

[13] = read-out: TIMP metallopeptidase inhibitor 2 (TIMP2), TIMP2 (gene 7077); experiment: BSK_hDFCGF_TIMP2: BioMAP Diversity Plus: hDFCGF Assay for TIMP metallopeptidase inhibitor 2 (TIMP2) Biomarker Activity (AID 2284289); conditions: primary human foreskin fibroblasts
Procedure, shortened: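 Primary human foreskin fibroblasts in the hDFCGF system, dosed for 24 h; TIMP-2 level measured by ELISA, fitted in the positive direction against DMSO; cytotoxicity checked in parallel by sulforhodamine B total protein staining.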

[14] = read-out: Thrombomodulin, THBD (gene 7056); experiment: BSK_LPS_Thrombomodulin: BioMAP Diversity Plus: LPS Assay for Thrombomodulin Biomarker Activity (AID 2284296); conditions: primary human HUVEC with PBMC
Procedure, shortened: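 Human umbilical vein endothelial cells co-cultured with PBMC and stimulated with LPS; cell-surface thrombomodulin measured by ELISA 24 hours after compound. Gain or loss versus DMSO; cytotoxicity checked by SRB staining in parallel cultures.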

CD69, CD69 (gene 969) = experiment: BSK_LPS_CD69: BioMAP Diversity Plus: LPS Assay for CD69 Biomarker Activity (AID 2284303); conditions: primary human HUVEC with PBMC
Procedure, shortened: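 Human umbilical vein endothelial cells co-cultured with PBMC under LPS stimulation, chemical exposure 24 h; cell-surface CD69 measured by ELISA and fitted in the positive direction versus DMSO.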

[15] = ATG_Sox_CIS: Attagene CIS-FACTORIAL HepG2 Assay for human SRY-box transcription factor (SOX) (AID 2282960); conditions: HepG2 Attagene cis-factorial SOX reporter, mRNA; actives raise or lower the signal
Procedure, shortened: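 HepG2, cis reporter units, 24 h exposure. Reporter mRNA: RT-PCR → FAM labelling → HpaI → CE fluorescence. Bidirectional fit vs DMSO.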

[16] = target: X-box-binding protein 1 (Homo sapiens) (UniProt P17861); experiment: ATG_Xbp1_CIS: Attagene CIS-FACTORIAL HepG2 Assay for human X-box Binding Protein 1 (XBP1) (AID 2282972); conditions: HepG2 XBP1 cis-element reporter, Attagene multiplex; actives raise or lower the signal
Sequence of X-box-binding protein 1 (Homo sapiens) (P17861 whole entry, looked up): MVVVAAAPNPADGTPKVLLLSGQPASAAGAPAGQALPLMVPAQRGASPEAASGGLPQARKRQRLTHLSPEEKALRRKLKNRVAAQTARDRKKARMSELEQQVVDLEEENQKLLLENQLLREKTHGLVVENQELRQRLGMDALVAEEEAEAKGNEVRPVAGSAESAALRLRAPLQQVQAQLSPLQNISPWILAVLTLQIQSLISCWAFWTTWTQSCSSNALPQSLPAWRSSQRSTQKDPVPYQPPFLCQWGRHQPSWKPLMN
Procedure, shortened: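 After a 24-hour chemical exposure of HepG2 cells carrying cis-regulated reporters, reporter mRNA levels are assessed. Quantification uses RT-PCR, 6-FAM labelling and capillary electrophoresis. Gain- or loss-of-signal is fitted against DMSO.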

[17] = ACEA_ER_AUC_viability: ACEA Biosciences xCELLigence Real-Time Cell Analysis on Estrogen Receptor Agonism for Viability (AID 2283782; active means hit-call score of the fitted dose curve at least 0.9, where 1 is the maximum;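 further: continuous compound exposure with impedance area under curve over 80 h; hit means loss of impedance signal meaning reduced cell growth or viability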)
Procedure, shortened: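 T47D cells preconditioned in phenol red-free RPMI with charcoal-stripped FBS, then dosed with 8-point 1:4 series from 100 uM (up to 0.5% DMSO). Impedance monitored up to ~80 h; area-under-curve loss versus DMSO taken as viability.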

[18] = target: human Retinoid X Receptor beta (RXRb), RXRB (gene 6257) (UniProt P28702); experiment: ATG_RXRb_TRANS: Attagene TRANS-FACTORIAL HepG2 Assay for human Retinoid X Receptor beta (RXRb) (AID 2283013; active means hit-call score of the fitted dose curve at least 0.9, where 1 is the maximum)
Sequence of human Retinoid X Receptor beta (RXRb), RXRB (gene 6257) (P28702 whole entry, looked up, the tested form may be a part): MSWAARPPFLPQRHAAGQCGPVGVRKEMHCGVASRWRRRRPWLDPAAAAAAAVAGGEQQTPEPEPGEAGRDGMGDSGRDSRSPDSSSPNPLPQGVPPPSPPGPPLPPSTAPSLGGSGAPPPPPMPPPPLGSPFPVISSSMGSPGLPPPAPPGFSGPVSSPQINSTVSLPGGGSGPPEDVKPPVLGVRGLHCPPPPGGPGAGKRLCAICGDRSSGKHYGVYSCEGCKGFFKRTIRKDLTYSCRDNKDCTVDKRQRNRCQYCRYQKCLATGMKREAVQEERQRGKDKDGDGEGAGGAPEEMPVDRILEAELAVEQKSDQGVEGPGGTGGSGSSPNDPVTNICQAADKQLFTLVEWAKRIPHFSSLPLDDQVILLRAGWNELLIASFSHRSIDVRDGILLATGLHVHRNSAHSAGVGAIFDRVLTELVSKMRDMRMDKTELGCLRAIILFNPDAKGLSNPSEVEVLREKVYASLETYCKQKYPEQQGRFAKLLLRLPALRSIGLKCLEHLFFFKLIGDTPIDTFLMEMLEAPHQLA
Procedure, shortened: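 HepG2 cells were transiently transfected with multiplexed GAL4-UAS reporters and a chimeric RXRb-Gal4 construct, then exposed for 24 h. Reporter mRNA was quantified by RT-PCR, FAM labeling, HpaI digestion and capillary electrophoresis; gain of signal was scored against DMSO.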

[19] = target: mouse Estrogen Receptor alpha (Era), Esr1 (gene 13982) (UniProt P19785); experiment: NVS_NR_mERa: NovaScreen (NVS) Nuclear Receptor Binding Assay for mouse Estrogen Receptor alpha (Era) (AID 2283378; active means hit-call score of the fitted dose curve at least 0.9, where 1 is the maximum;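 further: hit means loss of bound radioligand signal relative to DMSO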)
Sequence of mouse Estrogen Receptor alpha (Era), Esr1 (gene 13982) (P19785 whole entry, looked up): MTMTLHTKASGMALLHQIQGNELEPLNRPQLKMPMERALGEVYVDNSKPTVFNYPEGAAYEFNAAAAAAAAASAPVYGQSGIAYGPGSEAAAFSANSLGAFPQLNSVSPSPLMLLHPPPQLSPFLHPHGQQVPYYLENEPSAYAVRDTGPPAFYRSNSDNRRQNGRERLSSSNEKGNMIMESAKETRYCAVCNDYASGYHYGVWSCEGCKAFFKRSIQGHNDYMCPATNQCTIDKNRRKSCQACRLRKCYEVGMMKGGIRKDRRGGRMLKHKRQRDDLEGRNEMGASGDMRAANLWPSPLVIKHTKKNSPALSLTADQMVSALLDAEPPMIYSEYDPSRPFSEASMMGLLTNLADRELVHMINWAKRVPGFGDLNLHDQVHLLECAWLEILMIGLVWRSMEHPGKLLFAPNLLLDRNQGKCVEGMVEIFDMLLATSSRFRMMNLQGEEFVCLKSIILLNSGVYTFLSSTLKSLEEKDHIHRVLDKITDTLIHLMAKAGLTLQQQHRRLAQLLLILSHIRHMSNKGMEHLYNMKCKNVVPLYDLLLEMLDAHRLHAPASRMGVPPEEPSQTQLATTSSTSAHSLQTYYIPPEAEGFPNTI
Procedure, shortened: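 Cell-free radioligand binding with extracted mouse Era protein; competitive displacement of radiolabelled ligand, read by filter-based scintillation counting 18 hours after dosing. Loss of signal versus DMSO baseline taken as binding; single screening concentration 25 uM, actives followed in concentration series.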

Measured: AC50

C[Si](C)(C)O[Si](C)(C)O[Si](C)(C)C
inactive: [1] | [2] | [3] | [4] | [5] | [6] | [7] | [8]

COc1cc(CNC(=O)CCCC/C=C/C(C)C)ccc1O
active: [9] 8.93 µM and 9.17 µM | [10] 8.32 µM and 8.05 µM | [13] 27.7 µM
inactive: [11] | [12] | [13] | [14] | CD69, CD69 (gene 969)

CC[N+](CC)(CC(=O)Nc1c(C)cccc1C)Cc1ccccc1
inactive: [1] | [2] | [15] | [16] | [6] | [8] | [17]

CCCN[C@H]1CCc2nc(N)sc2C1
inactive: [2] | [15] | [3] | [4] | [5] | [16] | [6] | [7] | [18]

COc1ccc2ccccc2c1
inactive: [2] | [3] | [4] | [16] | [6] | [7] | [18]

CCCCCC[C@@H](O)C/C=C\CCCCCCCC(=O)O
active: [1] 177 µM | [4] 60.1 µM | [6] 123 µM | [18] 30.9 µM
inactive: [2] | [15] | [3] | [5] | [16] | [7] | [8] | [17]

Nc1nc(N)c2nc(-c3ccccc3)c(N)nc2n1
inactive: [19]

O=[N+]([O-])c1cc(S(=O)(=O)Nc2ccccc2)ccc1Nc1ccccc1
active: [9] 30.6 µM and 30.9 µM | [10] 27.4 µM and 24 µM | [11] 20 µM and 19.6 µM | [12] 33.4 µM and 20 µM | [13] 29.8 µM and 30.3 µM | [14] 20 µM and 28.1 µM | CD69, CD69 (gene 969) 13.2 µM and 10.7 µM

CCCCCCCCCC/C=C/C1CC(=O)OC1=O (stereo not given)
inactive: [1] | [2] | [4] | [5] | [16] | [6] | [7] | [9] | [18]
active: [17] 64.1 µM

Oc1cccc2ccccc12
inactive: [1] | [2] | [15] | [3] | [5] | [16] | [6] | [7] | [9] | [8] | [18]
active: [4] 100 µM

OC(C(F)(F)F)(C(F)(F)F)C(O)(C(F)(F)F)C(F)(F)F
active: [9] 22.1 µM and 21.6 µM | [10] 21.2 µM and 20.9 µM | [11] 22.7 µM | [12] 30 µM | [13] 6.98 µM and 8.04 µM | CD69, CD69 (gene 969) 12.9 µM and 9.36 µM
inactive: [11] | [14]

O=S(=O)(O)c1cccc2ccccc12
inactive: [1] | [2] | [15] | [3] | [4] | [16] | [6] | [7] | [8] | [17]

CCCCC(CC)COC(=O)C=Cc1ccc(OC)cc1 (stereo not given)
inactive: [10] | [11] | [12]
active: [9] 32.7 µM and 27.1 µM | [13] 3.97 µM and 6.38 µM | [14] 10.6 µM and 20 µM | CD69, CD69 (gene 969) 15.4 µM and 23.4 µM

Cc1c(C(N)=O)cc([N+](=O)[O-])cc1[N+](=O)[O-]
inactive: [9] | [10] | [11] | [12] | [13] | [14] | CD69, CD69 (gene 969)
active: [12] 15.4 µM | [14] 149 nM

CCCCCCOC(=O)CCCCCCCC(=O)OCCCCCC
inactive: [1] | [15] | [3] | [4] | [5] | [16] | [6] | [8] | [18]
active: [17] 50 µM
